Source: PubChem BioAssay
Insulin prom inh: inhibitors of insulin promoter-driven GFP, primary screen, imaging, TRM-6 cells (human fetal islet line), eGFP reporter, cell count; inhibition, % at 2 µM; reporter expression induced with tamoxifen; 0.9% of 130,000 active;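 active means inhibition above the mean plus 3 SD, with well images judged a real hit on visual review, cut at about 60% in these data, passing the limit was not always enough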
WT yeast gro inh: growth inhibition of WT strain, primary screen, mitochondrial fusion inhibitor project, WT and mutant strains, chemical genetic. mitochondrial fusion phenotypic screen. inhibition, % at 10 µM. 2.1% of 190,000 active. AID 1362, 2008; in the data active means inhibition above about 58%; tested in S. cerevisiae
L major viab: Leishmania major promastigote growth inhibition, primary screen; Leishmania major promastigotes, resazurin fluorescence viability; inhibition, % at 10 µM; 9% of 200,000 active; AID 1063, 2008; in the data active means inhibition above about 50%;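 further: promastigotes grown with compound for 44 hours at 28 °C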
Cl transport mod: KCC2 cotransporter modulators, thallium flux, primary screen, cell-based, HEK293 KCC2, FluoZin-2 fluorescence, MLSMR. AID 1456, 2008. B-score of Tl+ flux slope (higher = more flux/activation; lower = inhibition) at 10 µM. KCC2 cells, thallium flux FluoZin-2 fluorescence. 2.2% of 190,000 active. Solute carrier family 12 member 5 (Homo sapiens), Q9H2X9;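 active means thallium flux slope and its plate-corrected score both differing from the plate sample mean at a set confidence after two filtering rounds, in either direction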;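 further: slope of fluorescence scaled to starting intensity during 10 to 20 s after thallium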
Ins promoter up: insulin promoter activators in MIN6 cells, imaging, high-content screening, mouse beta cells | MIN6 insulin promoter-GFP reporter; active compounds read high | z-score at 5 µM | 0.3% of 190,000 active | AID 1625, 2009;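 active means z-score above 3 at 5 µM with at least 500 cells counted in the well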
ROMK primary: ROMK potassium channel modulators, primary screen, cell-based, thallium flux, MLSMR library | ATP-sensitive inward rectifier potassium channel 1 (Homo sapiens), P48048 | Tet-inducible ROMK, thallium flux fluorescence; actives lie on both sides | B-score at 10 µM | 2% of 130,000 active;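 active means signal ratio slope over the read window, or its plate-corrected B-score, at least 3 SD from the plate mean, either direction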;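 further: B-score of the F/F0 ratio slope over 7 to 12 s after thallium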
Active calls of the source: *; . = not tested or not shown. The list is not random: actives were taken first. Their share in the collection is about 12%.

SMILES | Insulin prom inh | WT yeast gro inh | L major viab | Cl transport mod | Ins promoter up | ROMK primary
COc1ccc(OC)c(/C=N/NC(=O)c2[nH]ncc2Br)c1 | . | . | . | . | 1.3 | .
CCOc1ccc(-c2[nH]nc3c2C(c2ccc4c(c2)OCO4)C(C#N)=C(N)O3)cc1OC (stereo not drawn) | -28 | 24 | 51* | 0.17 | 0.2 | .
Cc1cc(C)c(OCC(=O)Nc2ccccn2)c([N+](=O)[O-])c1 | 46 | -4 | 2 | . | 0 | 0.066
CCN(CC)CCCNC(=O)CCC(=O)Nc1ccc2nc(N3CCC(C)CC3)cc(C)c2c1 | -75 | -2 | 2 | 0.72 | -0.86 | -2.5
COc1ccc2c(c1)CC1c3c(cc4c(c3-2)OCO4)CC[N+]1(C)[O-] (stereo not drawn) | . | . | . | 1 | . | .
c1ccc(COc2cccc(CNCc3ccccn3)c2)cc1 | . | 4 | 96* | -0.25 | -0.73 | 0.018
COc1ccc(NC(=O)c2cccs2)cc1NC(=O)c1ccco1 | 23 | 0 | 52* | . | -0.29 | .
OC(CON=C1c2ccccc2-c2ccccc21)CN1CCNCC1 (stereo not drawn) | . | -2 | 92* | 0.4 | -0.63 | -0.99
Cc1ccccc1NC(=O)COC(=O)CCc1nc2ccccc2c(=O)[nH]1 | . | -35 | -6 | -0.44 | 0.26 | -0.17
COc1cc(C)c(Br)cc1S(=O)(=O)NCCN1CCOCC1 | 21 | 3 | 2 | 0.85 | -0.25 | -0.61
O=C1CC(/C=C/c2ccccc2)(C(=O)NC2CCCC2)N1c1ccc(S(=O)(=O)N2CCCC2)cc1 (stereo not drawn) | 39 | -5 | 39 | -0.47 | -0.28 | -0.74
Cc1cccc(NC(=S)N(CCN(C)C)Cc2cc3cc(C)ccc3[nH]c2=O)c1 | . | -2 | 16 | 0.48 | -0.11 | -1.8
Nc1c(Cl)ncnc1N/N=C/c1cccnc1 | . | . | . | 0.042 | . | -0.0095
CC(C)CC(=O)NNC(=O)C(C)C | 9 | -4 | -6 | 0.7 | . | 0.7
CN(C)CCCN(C(=O)c1sc2ccccc2c1Cl)c1nc2c(F)cccc2s1 | . | 3 | -3 | 0.23 | 0.14 | .
CN1CCc2c(c3ccccc3n2Cc2ccccc2)C1 | . | 3 | 100* | 1.2 | 2.1 | .
Cc1onc(-c2ccccc2)c1C(=O)/C=C/N(C)C | . | . | . | -0.028 | . | .
COc1ccc(NC(=S)NNC(=O)OC(C)(C)C)cc1OC | 21 | -16 | -2 | 0.15 | . | .
Cc1cc(=O)c(C(=O)O)cn1-c1ccc(C(C)C)cc1 | -23 | 6 | -4 | 1.7 | -0.06 | .
COc1ccc(NC(=O)c2cc3c(Cl)nc4ccccc4c3s2)c(OC)c1 | 17 | -6 | 0 | 1.2 | . | 0.74
NS(=O)(=O)c1ccc(CCNC(=O)c2cncc(Br)c2)cc1 | . | 13 | 1 | . | 0.12 | -1.7
COc1ccc(Nc2ccnc(Nc3ccc(OC)cc3)n2)cc1 | 28 | 47 | 100* | -0.45 | -1.2 | .
O=c1c(Cl)c(NCc2ccc(F)cc2)cnn1C12CC3CC(CC(C3)C1)C2 | 41 | 3 | 73* | -1.7 | 0.65 | -0.33
S=C(NC1CCCCC1)N1CCN(C/C=C/c2ccccc2)CC1 | 7 | 38 | 94* | -4 | -0.51 | -1.2
Cc1ccc(CNc2ncnc(N)c2[N+](=O)[O-])cc1 | 16 | 4 | -11 | 1.7 | -0.61 | 0.99
SMILES | Insulin prom inh | WT yeast gro inh | L major viab | Cl transport mod | Ins promoter up | ROMK primary
O=C(Oc1ccc(/C=N/Nc2nc(N3CCCCC3)nc(N3CCCCC3)n2)cc1)c1ccco1 | 2 | -13 | 48 | . | 0.6 | 0.9
Cc1cccc(N2CCN(c3ccc(NC(=O)/C=C(/C(=O)O)c4ccccc4)cc3)CC2)c1 | . | 17 | 4 | 0.45 | 0.66 | -0.14
CCOC(=O)N1CCN(C(=O)c2ccc3c(=O)n(CCc4ccccc4)c(=S)[nH]c3c2)CC1 | 18 | -1 | -1 | 0.22 | . | -0.23
CN1CCN(c2nc(N3CCN(CCO)CC3)nc3ccccc23)CC1 | 6 | -4 | 100* | 0.61 | -0.29 | 0.57
Cc1ccc(C)c2[nH]c(=O)c(CN(Cc3ccc4c(c3)OCO4)Cc3nnnn3Cc3ccco3)cc12 | 26 | 30 | 58* | -2.1 | -0.51 | .
CCOc1ccc(CN2CCN(Cc3nc(C(C)C)cs3)CC2CCO)cc1 (stereo not drawn) | . | -6 | 81* | . | -0.24 | .
COc1ccc(N2CC(O)=C(c3nc(-c4ccc(Cl)cc4)cs3)C2=N)cc1 | . | 4 | -8 | -0.18 | -0.02 | 0.56
CCCCC(c1nnnn1Cc1ccco1)N1CCN(C(=O)c2ccco2)CC1 (stereo not drawn) | 0 | -18 | 59* | . | 0.91 | -0.21
COc1nc(N2CCOCC2)nc(C)c1[N+](=O)[O-] | 39 | 6 | 62* | 0.69 | 0.13 | .
Fc1cccc(/C=N/Nc2ccc3ccccc3n2)c1 | . | 20 | 52* | -1.8 | -0.3 | 0.46
O=C(/C=C/c1ccc(F)cc1)NNC(=O)CCN1CCN(Cc2ccccc2)CC1 | . | -17 | 54* | -1.3 | -0.71 | -1.3
Cn1cc(C(=O)c2cccc(Cl)c2Cl)cc1C#N | . | 0 | 4 | 0.31 | 0 | -0.24
CN1C(=O)/C(=C/c2ccco2)SC1=Nc1ccc(N2CCOCC2)cc1 | 31 | 0 | -9 | 0.58 | -0.19 | 0.4
CS(=O)(=O)N1CCCC(C(=O)NCCN2CCC(Cc3ccccc3)CC2)C1 (stereo not drawn) | . | -6 | 89* | 0.3 | -0.28 | .
COc1ccc(Nc2cccc(Cl)c2)c(C(=O)O)c1 | 3 | 3 | 51* | -0.9 | 0.28 | 0.63
O=C(CSc1nc2[nH]ncc2c(=O)n1-c1ccccc1)NCCc1ccccc1 | -51 | -11 | -3 | 0.043 | . | 0.2
CCn1cc(CNCc2cn(-c3ccccc3C)nc2-c2ccc(OC)c(F)c2)cn1 | . | -24 | 1 | 0.31 | -0.23 | -1.7
Cc1cc(C)cc(N(C(C)C(=O)NCc2ccc3c(c2)OCO3)S(C)(=O)=O)c1 (stereo not drawn) | -50 | -4 | 9 | -0.21 | 0.24 | -0.69
COc1cccc(/C=C/C(=O)c2cccc([N+](=O)[O-])c2)c1 | -53 | 12 | 98* | -0.17 | -0.49 | 0.61
CCOC(=O)c1ccc(N=C2SC(C(=O)NCCc3ccccc3)CC(=O)N2C)cc1 (stereo not drawn) | . | 2 | -9 | -1.5 | 0.18 | -0.2
COc1ccc(NS(=O)(=O)c2cc([N+](=O)[O-])ccc2N/N=C\c2c(C)[nH]c3ccccc23)cc1 | . | 56 | 98* | -0.58 | . | -0.12
O=C(CCC(=O)N1CCN(S(=O)(=O)c2ccc(Cl)cc2)CC1)Nc1ccc2ccccc2c1 | 9 | -20 | 81* | -0.62 | 0.48 | -0.86
CC(C)CNc1nc(Oc2ccc(=O)[nH]n2)nc(N(C)C)n1 | 41 | 2 | -3 | 0.11 | . | -0.31
CC/C(=N\NC(=O)c1ccc(-c2ccccc2)cc1)C12CC3CC(CC(C3)C1)C2 | . | -1 | 65* | -1.4 | . | -0.51
COc1ccc(Cl)cc1NC(=O)N1CCN(C2CCCCC2)CC1 | 10 | 0 | 8 | . | 0.13 | -0.72
CNc1nc(-c2ccccn2)nnc1-c1ccccc1 | -11 | 8 | 99* | 0.43 | . | -0.7
CN1CCN(CC(O)COc2ccc(Cl)cc2)CC1 (stereo not drawn) | -3 | 9 | 86* | 1.6 | . | 1.1
COc1cccc(-c2cc(C(=O)N3CCN(Cc4ccccc4)CC3)no2)c1 | . | 7 | -4 | . | -0.72 | .
